Inconclusive results are not listed. Active and inactive are the calls of the source. Unless noted, calls follow the shape of the dose curve; as a rule, active = well fitted curve in the direction sought with a large enough effect; inconclusive = small, poorly fitted or top-dose-only effect, or another doubt; inactive = no such curve, though single readings can be large; an effect the other way counts as inactive or inconclusive.
Columns and labels:
[1] = target: Lysosomal acid glucosylceramidase (Homo sapiens) (UniProt P04062); assay: Glucocerebrosidase-p2 (AID 348; in the data active = potency below about 10 µM; also: potency is read from the fitted curve at half-maximal effect); details: purified GBA, blue fluorogenic substrate, 40 min
Sequence of Lysosomal acid glucosylceramidase (Homo sapiens) (P04062 whole entry, looked up): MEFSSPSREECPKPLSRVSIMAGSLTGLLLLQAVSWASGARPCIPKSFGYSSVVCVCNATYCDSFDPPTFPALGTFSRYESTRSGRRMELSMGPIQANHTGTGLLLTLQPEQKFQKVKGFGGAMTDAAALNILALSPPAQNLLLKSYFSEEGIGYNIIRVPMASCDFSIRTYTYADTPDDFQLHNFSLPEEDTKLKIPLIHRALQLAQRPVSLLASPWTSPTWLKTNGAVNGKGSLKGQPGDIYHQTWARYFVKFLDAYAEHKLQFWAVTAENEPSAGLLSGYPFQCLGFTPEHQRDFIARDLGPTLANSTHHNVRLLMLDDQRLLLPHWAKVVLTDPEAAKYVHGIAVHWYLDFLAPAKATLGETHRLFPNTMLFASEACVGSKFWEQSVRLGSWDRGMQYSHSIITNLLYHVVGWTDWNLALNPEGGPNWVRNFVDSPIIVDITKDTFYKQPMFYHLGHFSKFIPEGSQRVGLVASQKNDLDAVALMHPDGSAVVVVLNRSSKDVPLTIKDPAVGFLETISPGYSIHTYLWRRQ
In short: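 Compounds titrated from 0.6 nM upwards against 0.2 nM enzyme in pH 5.9 citric acid/KH2PO4, taurocholate, tween-20; blue fluorogenic substrate 80 uM, 40 min room temperature, stopped and read Ex 365/Em 440 for AC50.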

[2] = AP1 Signaling Pathway (AID 357; active = well fitted curve in either direction with a large enough effect, not every such curve was filed as active; also: % is scaled to controls: 0 for no effect and ±100 for the full control effect); details: ME-180 AP-1-bla reporter, EGF-induced, beta-lactamase ratio, 5 h; at 7.69 µM (top of the series) unless noted
In short: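 AP-1-bla ME-180 cells with beta-lactamase reporter under AP-1 response element, stimulated with EC50 EGF; compounds titrated, 5 hours at 37 degrees Celsius. CCF4 read at 460/530 nm ratio; positive and negative modulators judged by AC50.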

[3] = target: Cytochrome P450 1A2 (Homo sapiens) (UniProt P05177); assay: p450-cyp1a2 (AID 410; calls by dose curve; also: potency is read from the fitted curve at half-maximal effect;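 as to activity change, negative = inhibition: -100% = full effect of reference inhibitor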); details: recombinant CYP1A2, luciferin-ME demethylation, luminescence; series mostly up to 57 µM
Sequence of Cytochrome P450 1A2 (Homo sapiens) (P05177 whole entry, looked up): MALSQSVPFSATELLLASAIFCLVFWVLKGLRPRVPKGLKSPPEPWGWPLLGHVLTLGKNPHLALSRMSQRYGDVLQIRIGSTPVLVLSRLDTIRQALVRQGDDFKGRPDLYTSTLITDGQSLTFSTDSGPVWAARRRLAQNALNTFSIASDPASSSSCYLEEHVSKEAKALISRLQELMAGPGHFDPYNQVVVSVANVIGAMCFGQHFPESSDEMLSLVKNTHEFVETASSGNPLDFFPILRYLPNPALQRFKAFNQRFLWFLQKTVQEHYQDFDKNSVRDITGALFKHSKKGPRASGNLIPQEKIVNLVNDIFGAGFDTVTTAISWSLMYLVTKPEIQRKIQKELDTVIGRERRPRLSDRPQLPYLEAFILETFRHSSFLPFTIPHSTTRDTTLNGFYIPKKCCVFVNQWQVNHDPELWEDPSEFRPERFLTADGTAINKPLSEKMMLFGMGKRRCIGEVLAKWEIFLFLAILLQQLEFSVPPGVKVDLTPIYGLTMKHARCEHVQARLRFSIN
In short: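 Human CYP1A2 (20nM) demethylated Luciferin-ME at its Km (100uM) in 100mM KPO4. After 10 min compound preincubation, NADPH regeneration ran the reaction 60 min at room temperature. Luciferin was read by luminescence, normalized to 57 uM furafylline.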

[4] = NFAT Signaling Pathway (AID 444; active = well fitted curve in either direction with a large enough effect, not every such curve was filed as active;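 also: carbachol stimulus at about its EC50 of 1 µM final; % is scaled to controls: 0 for no effect and ±100 for the full control effect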); details: Jurkat NFAT-bla M1, carbachol, beta-lactamase ratio, 5 h; at 7.69 µM (top of the series) unless noted
In short: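 Jurkat cells with NFAT-driven β-lactamase reporter and co-expressed M1 receptor, stimulated with carbachol (final 1 uM, ~EC50), compound titration, 5 h at 37 °C. CCF4 loaded 1 h at RT; 460/530 nm ratio gave %activity and AC50.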

[5] = Stat Signaling Pathway (AID 446; active = well fitted curve in either direction with a large enough effect, not every such curve was filed as active;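 also: ME-180 cervical cancer cells given 40 pM IL-6 alongside compound; SIE-controlled beta-lactamase reporter measured as 460/530 nm FRET emission ratio; % is scaled to controls: 0 for no effect and ±100 for the full control effect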); details: ME-180 SIE beta-lactamase reporter, IL-6 stimulated, 5 h; at 7.69 µM (top of the series) unless noted
In short: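 ME-180 cells carrying a SIE-driven beta-lactamase reporter are stimulated with 40 pM IL-6 for 5 h at 37C in the presence of compound. The 460/530 nm FRET substrate ratio is read after 2.5 h at RT. Data are normalised to 300 pM IL-6 and to 125 nM JAK inhibitor controls.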

[6] = target: Glucocorticoid receptor (Homo sapiens) (UniProt P04150); assay: GR-EFC Redistribution (AID 451; calls by dose curve; also: potency is read from the fitted curve at half-maximal effect); details: CHO-K1 GR-EFC translocation, beta-gal luminescence, 2 h
Sequence of Glucocorticoid receptor (Homo sapiens) (P04150 whole entry, looked up, the tested form may be a part): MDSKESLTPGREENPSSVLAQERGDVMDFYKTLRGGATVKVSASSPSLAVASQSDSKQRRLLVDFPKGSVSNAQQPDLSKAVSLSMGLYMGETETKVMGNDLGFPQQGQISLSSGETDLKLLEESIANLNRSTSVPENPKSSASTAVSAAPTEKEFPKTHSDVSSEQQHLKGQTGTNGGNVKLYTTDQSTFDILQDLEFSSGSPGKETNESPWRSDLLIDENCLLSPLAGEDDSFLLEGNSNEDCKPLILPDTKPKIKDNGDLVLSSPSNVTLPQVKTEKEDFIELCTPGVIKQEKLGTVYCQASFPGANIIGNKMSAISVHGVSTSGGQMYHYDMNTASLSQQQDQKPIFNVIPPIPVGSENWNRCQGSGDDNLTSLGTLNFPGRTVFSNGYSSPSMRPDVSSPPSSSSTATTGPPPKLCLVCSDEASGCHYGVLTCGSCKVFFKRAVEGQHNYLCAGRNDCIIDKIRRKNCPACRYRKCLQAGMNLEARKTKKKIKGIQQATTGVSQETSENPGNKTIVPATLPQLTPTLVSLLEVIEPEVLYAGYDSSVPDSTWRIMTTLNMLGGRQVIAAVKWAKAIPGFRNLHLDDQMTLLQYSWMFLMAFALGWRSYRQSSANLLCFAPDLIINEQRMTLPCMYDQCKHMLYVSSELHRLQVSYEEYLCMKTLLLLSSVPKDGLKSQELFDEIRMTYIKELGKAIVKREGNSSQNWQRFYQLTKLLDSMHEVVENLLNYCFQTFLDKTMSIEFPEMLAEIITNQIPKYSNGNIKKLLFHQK
In short: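 CHO-K1 cells expressing nuclear EA and GR-ED fragments of b-gal; compounds titrated up to 46 uM final, 2 h at 37 C. GR nuclear translocation read as complemented b-gal luminescence after 1 h RT detection.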

[7] = target: Mitogen-activated protein kinase 10 (Mus musculus) (UniProt Q61831); assay: JNK3 AlphaScreen Assay (AID 530; active = well fitted curve in either direction with a large enough effect, not every such curve was filed as active;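 also: kinase came from lysate of stimulated human HepG2 cells; signal reports phosphorylation of biotinylated GST-cJun 1-79 at Ser73 with 10 µM ATP; % is scaled to controls: 0 for no effect and ±100 for the full control effect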); details: JNK3 lysate, c-Jun phosphorylation; series mostly up to 57.1 µM
In short: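 qHTS format: compounds tested as titrations against IL-1beta/TNF-alpha-activated HepG2 lysate JNK3 with biotin-GST-cJun substrate and 10 uM ATP at room temperature. Loss of anti-phospho-cJun AlphaScreen signal indicates inhibition.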

[8] = target: 3',5'-cyclic-AMP phosphodiesterase 4B (Homo sapiens) (UniProt Q07343); assay: qHTS Assay for Inhibitors of PDE-IV (AID 607; active = well fitted activation curve with a large enough effect in the main read-out, with a control signal flat, not every such curve was filed as active; also: % of control where 0% means no effect); details: HEK293 ACTOne CNG channel cells, membrane potential fluorescence; series mostly up to 22.9 µM
Sequence of 3',5'-cyclic-AMP phosphodiesterase 4B (Homo sapiens) (Q07343 whole entry, looked up): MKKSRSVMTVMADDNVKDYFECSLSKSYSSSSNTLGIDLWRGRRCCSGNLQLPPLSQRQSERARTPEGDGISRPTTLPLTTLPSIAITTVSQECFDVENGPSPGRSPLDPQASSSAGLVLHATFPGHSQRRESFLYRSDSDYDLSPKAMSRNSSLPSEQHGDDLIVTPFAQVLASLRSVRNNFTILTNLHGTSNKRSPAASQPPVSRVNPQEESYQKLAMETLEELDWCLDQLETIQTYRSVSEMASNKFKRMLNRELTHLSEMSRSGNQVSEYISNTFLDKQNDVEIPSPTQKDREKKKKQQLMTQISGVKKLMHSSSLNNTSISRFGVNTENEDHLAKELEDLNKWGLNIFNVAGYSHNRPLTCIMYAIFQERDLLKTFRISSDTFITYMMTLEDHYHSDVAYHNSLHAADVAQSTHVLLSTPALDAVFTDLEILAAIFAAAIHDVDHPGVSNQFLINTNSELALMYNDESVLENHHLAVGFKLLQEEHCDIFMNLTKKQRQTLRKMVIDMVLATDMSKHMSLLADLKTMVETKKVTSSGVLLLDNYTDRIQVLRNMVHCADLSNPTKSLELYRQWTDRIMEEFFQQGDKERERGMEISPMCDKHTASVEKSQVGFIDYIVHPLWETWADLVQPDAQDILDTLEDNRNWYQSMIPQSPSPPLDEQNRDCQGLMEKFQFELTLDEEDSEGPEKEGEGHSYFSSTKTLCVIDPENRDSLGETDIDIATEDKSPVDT
In short: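 HEK293 ACTOne cells with CNG channel (1000/well), endogenous PDE4; membrane potential dye, compounds up to 22.9 uM final. Fluorescence Ex 535/Em 590; RO 20-1724 (100 uM final) as reference.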

[9] = target: Cytochrome P450 3A4 (Homo sapiens) (UniProt P08684); assay: qHTS Assay for Activators of Cytochrome P450 3A4 (AID 885); details: recombinant CYP3A4, Luciferin-PPXE luminescence, 60 min; series mostly up to 57.1 µM; also: nearly all actives have a fitted effect of over 65% in size
Sequence of Cytochrome P450 3A4 (Homo sapiens) (P08684 whole entry, looked up): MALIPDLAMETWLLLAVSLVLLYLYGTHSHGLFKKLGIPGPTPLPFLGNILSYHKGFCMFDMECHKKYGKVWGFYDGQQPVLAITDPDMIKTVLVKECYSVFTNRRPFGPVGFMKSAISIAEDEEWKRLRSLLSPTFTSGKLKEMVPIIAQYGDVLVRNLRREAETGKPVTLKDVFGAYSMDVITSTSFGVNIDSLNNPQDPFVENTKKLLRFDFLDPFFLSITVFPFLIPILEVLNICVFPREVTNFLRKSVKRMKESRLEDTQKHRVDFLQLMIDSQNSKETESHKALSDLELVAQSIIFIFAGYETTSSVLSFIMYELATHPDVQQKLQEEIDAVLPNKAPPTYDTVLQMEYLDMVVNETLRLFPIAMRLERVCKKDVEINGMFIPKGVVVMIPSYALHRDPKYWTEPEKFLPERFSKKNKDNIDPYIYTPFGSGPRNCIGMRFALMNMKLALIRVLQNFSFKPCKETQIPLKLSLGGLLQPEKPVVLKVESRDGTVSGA
In short: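 Human CYP3A4 (20 nM) with Luciferin-PPXE at 25 uM (its KM) in 200 mM KPO4; 10 min compound preincubation, then NADPH regeneration and 60 min reaction at RT. Luciferin read by luminescence; normalized to 57 uM ketoconazole full inhibition.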

[10] = qHTS Assay for Lipid Storage Modulators (AID 1519; calls by dose curve); details: Drosophila S3 cells, BODIPY lipid droplet/cell ratio, laser cytometry, cells loaded with oleic acid; for activity change, negative = inhibition: at 57.5 µM (top of the series)
In short: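 Cells seeded at 5,000 per well were treated with compounds over a concentration series and loaded with oleic acid (400 uM, as added). Lipid droplet fluorescence (488 nm excitation, 500-530 nm channel) was read by laser-scanning cytometry and normalized to 20 uM Triacsin C.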

[11] = target: Dual specificity protein kinase CLK4 (Homo sapiens) (UniProt Q9HAZ1); assay: qHTS Assay for Inhibitors of CDC-like Kinase 4 (Kinase-Glo Assay) (AID 1770); details: recombinant Clk4, Kinase-Glo ATP depletion luminescence; series mostly up to 66.7 µM; also: nearly all actives have a fitted effect of over 65% in size; also: potency is read from the fitted curve at half-maximal effect
Sequence of Dual specificity protein kinase CLK4 (Homo sapiens) (Q9HAZ1 whole entry, looked up): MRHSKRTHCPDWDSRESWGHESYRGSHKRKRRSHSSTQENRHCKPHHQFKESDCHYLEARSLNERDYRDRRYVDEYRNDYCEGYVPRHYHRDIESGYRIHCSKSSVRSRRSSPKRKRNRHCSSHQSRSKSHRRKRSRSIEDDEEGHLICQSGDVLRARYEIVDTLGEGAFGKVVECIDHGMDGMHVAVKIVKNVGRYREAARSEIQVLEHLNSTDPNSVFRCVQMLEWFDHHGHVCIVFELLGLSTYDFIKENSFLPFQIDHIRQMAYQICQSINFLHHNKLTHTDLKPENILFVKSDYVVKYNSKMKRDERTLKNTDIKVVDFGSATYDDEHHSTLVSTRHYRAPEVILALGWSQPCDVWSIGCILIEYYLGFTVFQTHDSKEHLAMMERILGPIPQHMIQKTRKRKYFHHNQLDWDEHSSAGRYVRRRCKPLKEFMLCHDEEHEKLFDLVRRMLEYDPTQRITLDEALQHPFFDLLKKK
In short: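 Luminescent ATP-depletion read-out (Kinase-Glo) after 4.5 h room-temperature reaction of Clk4 (25 nM final) with RS peptide (100 uM) and ATP (1 uM), pH 7.5 Tris buffer with MgCl2 and DTT.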

[12] = target: Dual specificity protein kinase CLK4 (Homo sapiens) (UniProt Q9HAZ1); assay: qHTS Assay for Inhibitors of CDC-like Kinase 4 (ADP-Glo Assay) (AID 1771); details: recombinant CLK4, ADP-Glo luminescence; series mostly up to 80 µM; also: nearly all actives have a fitted effect of over 70% in size; also: potency is read from the fitted curve at half-maximal effect
In short: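 Clk4 (25 nM) was incubated 1 hr at room temperature with 100 uM RS repeat peptide and 1 uM ATP in buffer with 2 mM MgCl2, 0.5 mM EGTA, 2.5 mM DTT. ADP formed was quantified by ADP-Glo luminescence.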

[13] = target: Dual specificity protein kinase CLK4 (Homo sapiens) (UniProt Q9HAZ1); assay: qHTS Assay for Inhibitors of CDC-like Kinase 4 (ADP-FP Assay) (AID 1795); details: Transcreener ADP fluorescence polarization; series mostly up to 50 µM; also: nearly all actives have a fitted effect of over 60% in size; also: potency is read from the fitted curve at half-maximal effect
In short: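 Kinase activity was measured as ADP production using Transcreener orange tracer (4 nM) and ADP antibody (1 ug/mL) fluorescence polarization, with ADP calculated from a calibration curve. The 1 h reaction contained 6.25 nM Clk4, 1 uM ATP and 100 uM RS peptide at pH 7.5 with Mg2+.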

[14] = target: Ubiquitin carboxyl-terminal hydrolase 1 (Homo sapiens) (UniProt O94782); assay: Inhibitors of USP1/UAF1: Pilot qHTS (AID 504865); details: purified USP1/UAF1, Ub-rhodamine cleavage fluorescence; series mostly up to 54.9 µM; also: nearly all actives have a fitted effect of over 35% in size; also: potency is read from the fitted curve at half-maximal effect
Sequence of Ubiquitin carboxyl-terminal hydrolase 1 (Homo sapiens) (O94782 whole entry, looked up): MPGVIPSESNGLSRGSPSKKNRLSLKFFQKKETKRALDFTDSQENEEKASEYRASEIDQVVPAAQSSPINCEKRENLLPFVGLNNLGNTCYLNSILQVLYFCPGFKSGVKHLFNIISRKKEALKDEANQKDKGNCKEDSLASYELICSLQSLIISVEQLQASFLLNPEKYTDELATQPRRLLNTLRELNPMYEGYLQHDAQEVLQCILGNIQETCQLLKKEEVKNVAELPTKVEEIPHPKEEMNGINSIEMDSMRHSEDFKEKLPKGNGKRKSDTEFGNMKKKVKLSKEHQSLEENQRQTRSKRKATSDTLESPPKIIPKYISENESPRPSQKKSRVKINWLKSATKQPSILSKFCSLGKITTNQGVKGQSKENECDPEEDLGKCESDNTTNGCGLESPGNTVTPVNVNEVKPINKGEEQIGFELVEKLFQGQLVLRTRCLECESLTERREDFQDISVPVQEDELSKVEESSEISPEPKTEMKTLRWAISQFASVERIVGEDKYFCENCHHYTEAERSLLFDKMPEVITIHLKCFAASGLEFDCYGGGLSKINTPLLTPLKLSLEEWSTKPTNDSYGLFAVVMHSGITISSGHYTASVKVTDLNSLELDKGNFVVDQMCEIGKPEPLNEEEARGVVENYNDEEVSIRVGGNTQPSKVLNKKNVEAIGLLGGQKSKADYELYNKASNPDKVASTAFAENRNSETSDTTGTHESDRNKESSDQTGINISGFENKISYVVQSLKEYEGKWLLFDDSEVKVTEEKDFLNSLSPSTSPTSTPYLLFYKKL
In short: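 Deubiquitinase activity followed as kinetic rhodamine fluorescence release from 150 nM Ub-Rho. 1 nM USP1/UAF1 with compound, after 15 min room-temperature preincubation, in HEPES pH 7.8 buffer containing TCEP, EDTA, BSA and Tween-20.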

[15] = target: Glucocorticoid receptor (Homo sapiens) (UniProt P04150); assay: GR-GFP Redistribution (AID 450;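 active = compounds whose dose series gives a full or clear partial fitted curve of increased nuclear translocation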; also: potency is read from the fitted curve at half-maximal effect); details: U2OS GR-GFP nuclear translocation, laser cytometry, 2 h
[16] = qHTS Assay for Identification of Small Molecule Agonists for Hypoxia Response Element Signaling Pathway (AID 914; active = well fitted activation curve with a large enough effect in the signal ratio, with a control signal flat, not every such curve was filed as active; the % refers to the signal ratio; also: % of control where 0% means no effect); details: ME-180 (cervical carcinoma) HRE-bla reporter, beta-lactamase ratio, CoCl2, 17 h; activation: stronger effect = higher value
In short: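 HRE-bla ME-180 cells, overnight plating in Opti-MEM with 0.5% dialyzed FBS; cpd titration + EC50 CoCl2, 17 h, 37 degrees Celsius; CCF4 2.5 h RT; 460/530 nm ratio; AC50.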

[17] = target: Cytochrome P450 3A4 (Homo sapiens) (UniProt P08684); assay: qHTS Assay for Inhibitors and Substrates of Cytochrome P450 3A4 (AID 884); details: recombinant CYP3A4, Luciferin-PPXE luminescence; series mostly up to 57.1 µM; also: potency is read from the fitted curve at half-maximal effect; nearly all actives have a fitted effect of over 50% in size
In short: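 20 nM human CYP3A4 with 25 uM Luciferin-PPXE (at KM) in 200 mM KPO4, preincubated 10 min with compound; NADPH regeneration started a 60 min RT reaction. Luciferin detected by luminescence, normalized to 57 uM ketoconazole as full inhibition.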

[18] = target: Cytochrome P450 2C19 (Homo sapiens) (UniProt P33261); assay: qHTS Assay for Inhibitors and Substrates of Cytochrome P450 2C19 (AID 899); details: recombinant CYP2C19, luciferin-H EGE luminescence; series mostly up to 57.1 µM; also: potency is read from the fitted curve at half-maximal effect; nearly all actives have a fitted effect of over 60% in size
Sequence of Cytochrome P450 2C19 (Homo sapiens) (P33261 whole entry, looked up): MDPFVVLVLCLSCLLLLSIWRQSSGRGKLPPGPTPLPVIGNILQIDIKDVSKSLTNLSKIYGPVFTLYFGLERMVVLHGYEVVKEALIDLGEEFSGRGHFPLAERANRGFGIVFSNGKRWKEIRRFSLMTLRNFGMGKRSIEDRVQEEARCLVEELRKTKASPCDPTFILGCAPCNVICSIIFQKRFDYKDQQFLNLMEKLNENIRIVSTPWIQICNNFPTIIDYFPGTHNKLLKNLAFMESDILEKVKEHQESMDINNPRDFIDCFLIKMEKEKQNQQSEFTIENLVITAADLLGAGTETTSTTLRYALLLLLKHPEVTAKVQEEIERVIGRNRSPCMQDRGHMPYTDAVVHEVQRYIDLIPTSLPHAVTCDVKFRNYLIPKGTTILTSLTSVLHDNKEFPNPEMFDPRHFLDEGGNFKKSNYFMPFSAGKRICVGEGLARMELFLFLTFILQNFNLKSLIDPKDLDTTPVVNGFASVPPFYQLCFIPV
In short: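 5 nM human CYP2C19 with 10uM Luciferin-H EGE (at KM) in 50mM KPO4, compound preincubated 10 min at 37C, then NADPH regeneration for 60 min at 37C. Luciferin read by luminescence after detection reagent; normalized to 57uM ketoconazole as full inhibition.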

[19] = measured here: cell count channel max response
[20] = measured here: lipid channel max response

Compound	Potency [1]	activity change, negative = inhibition [2]	Potency [3]	activity change, negative = inhibition [4]	activity, negative = inhibition [5]	Potency [6]	Potency [7]	Potency [8]	Potency [9]	activity change, negative = inhibition [10]	max response [10, 19] [%]	max response [10, 20] [%]	Potency [11]	Potency [12]	Potency [13]	Potency [14]	Potency [15]	activation [16]	Potency [17]	Potency [18]
CN1CCN(c2ncc3nc(-c4cn(C)c5ccccc45)c(=O)n(C)c3n2)CC1	> 11.4 µM (inactive)	-20.2% (inactive)	31.6 µM (active)	11.3% (inactive)	12.5% (inactive)	> 46 µM (inactive)	inactive	inactive	inactive	2.17% (inactive)	7.27	7.8	inactive	inactive	inactive	inactive				
Cc1ccccc1-c1nc(N2CCOCC2)c2ccccc2n1	> 11.4 µM (inactive)	4.71% (inactive)	2 µM (active)	-2.19% (inactive)	4.23% (inactive)	> 46 µM (inactive)	inactive		inactive	6.43% (inactive)	31.7	38.9	15.8 µM (active)	15.8 µM (active)	12.6 µM (active)	28.2 µM (active)	> 46 µM (inactive)	11% (inactive)		
CC(=O)NCCNc1ncnc2ccc(-c3ccccc3C)cc12	> 11.4 µM (inactive)	28% (inactive)	0.631 µM (active)	-4.6% (inactive)	-8.49% (inactive)	> 46 µM (inactive)	inactive		inactive	3.95% (inactive)	28.7	28.3	15.8 µM (active)	12.6 µM (active)	12.6 µM (active)	inactive	> 46 µM (inactive)			
CN(C)C(=O)c1ccc(-c2ccc3ncnc(NCc4cccs4)c3c2)cc1	> 11.4 µM (inactive)	-29.4% (inactive)	15.8 µM (active)	17.3% (inactive)	-7.67% (inactive)	> 46 µM (inactive)	inactive		inactive	6.27% (inactive)	5.7	12.3	12.6 µM (active)	7.08 µM (active)	14.1 µM (active)	inactive	> 46 µM (inactive)			
COc1cccc(Cn2c(=O)c(CCc3ccccc3)nc3cnc(N4CCNCC4)nc32)c1	> 11.4 µM (inactive)	4.19% (inactive)	12.6 µM (active)	19.7% (inactive)	-8.25% (inactive)	> 46 µM (inactive)	inactive	inactive	inactive	3.32% (inactive)	9.35	12.1	inactive	inactive	inactive	inactive	> 9.22 µM (inactive)	8.93% (inactive)		
O=c1c(-c2ccc(F)cc2)nc2cnc(N3CCOCC3)nc2n1C1CC1	> 11.4 µM (inactive)	16.2% (inactive)	inactive			> 46 µM (inactive)	inactive	inactive		5.31% (inactive)	17.4	19.7	inactive	inactive	inactive	inactive	> 9.22 µM (inactive)			
Cn1c(=O)c(-c2ccc(F)cc2)nc2cnc(OCc3ccccc3)nc21	> 11.4 µM (inactive)	14.6% (inactive)		19.9% (inactive)	-11.9% (inactive)	> 46 µM (inactive)	inactive	inactive		5.66% (inactive)	7.28	10.2	inactive	inactive	inactive	inactive	> 9.22 µM (inactive)			
COc1ccccc1CNc1ncnc2ccc(-c3ccccc3OC)cc12	> 11.4 µM (inactive)	-19.9% (inactive)	1 µM (active)			> 46 µM (inactive)	inactive		inactive	-20% (inactive)	-10.4	-24.8	4.47 µM (active)	4.47 µM (active)	1.58 µM (active)	inactive	> 46 µM (inactive)		6.31 µM (active)	3.16 µM (active)
CN1CCN(c2ncnc3ccc(-c4ccoc4)cc23)CC1	> 11.4 µM (inactive)	-22.9% (inactive)		-23.1% (inactive)	-0.925% (inactive)	> 46 µM (inactive)	inactive			2.55% (inactive)	12.5	2.82	0.631 µM (active)	0.794 µM (active)	0.447 µM (active)	inactive	> 46 µM (inactive)			
COc1ccc(Oc2ncc3nc(-c4ccc(Cl)cc4)c(=O)n(C4CC4)c3n2)cc1	> 11.4 µM (inactive)	-19.7% (inactive)		2.73% (inactive)	-1.97% (inactive)	> 46 µM (inactive)	inactive			4.67% (inactive)	-1.25	5.63	inactive	inactive	inactive	inactive	> 9.22 µM (inactive)			
CN1CCN(c2ncncc2-c2ccccc2Cl)CC1	> 11.4 µM (inactive)	-12.3% (inactive)	2.51 µM (active)		-1.1% (inactive)	> 46 µM (inactive)	inactive	inactive	inactive	-1.74% (inactive)	8.31	3.53	inactive	inactive	inactive	inactive	> 46 µM (inactive)	4.87% (inactive)	1.58 µM (active)	

— PubChem BioAssay (NCATS)
